Assay results: PubChem BioAssay (NCATS)
“And” between values parts separate entries of the source, which are not always exact repeats. Identical values can stand only once. Records with an inconclusive call do not appear. Where a call stands in place of a potency, no number is given. The source made the active and inactive calls. Calls come from the whole dose curve; as a rule, active = well fitted curve in the direction sought with a large enough effect; inconclusive = small, poorly fitted or top-dose-only effect, or another doubt; inactive = no such curve, though single readings can be large; an effect the other way counts as inactive or inconclusive.

target: Cellular tumor antigen p53 (Homo sapiens) (UniProt P04637); experiment: Primary qHTS for small molecule compounds that upregulate eGFP-tagged delta133p53alpha (in N-terminal) cells. (AID 2060322); details: NCI-H358 eGFP-delta133p53alpha fluorescence, 24 h; activation: hits give high values; note: nearly all actives have a fitted effect of over 75% in size
Sequence (P04637 whole entry, looked up): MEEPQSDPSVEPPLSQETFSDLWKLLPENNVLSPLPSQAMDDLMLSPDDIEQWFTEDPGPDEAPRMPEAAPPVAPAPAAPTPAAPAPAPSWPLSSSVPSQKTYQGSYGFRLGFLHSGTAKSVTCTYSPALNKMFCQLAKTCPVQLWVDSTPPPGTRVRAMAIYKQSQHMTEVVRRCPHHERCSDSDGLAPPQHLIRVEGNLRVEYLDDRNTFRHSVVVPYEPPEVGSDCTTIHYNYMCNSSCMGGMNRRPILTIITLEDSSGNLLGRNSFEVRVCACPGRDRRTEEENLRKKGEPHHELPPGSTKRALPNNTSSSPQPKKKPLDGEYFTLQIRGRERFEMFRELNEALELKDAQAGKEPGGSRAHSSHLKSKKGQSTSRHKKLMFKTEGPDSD
How it was run: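 NCI-H358 cells pre-induced 24 h with 10 ng/ml doxycycline to express N-terminal eGFP-delta133p53alpha, then dosed 24 h at 37C without doxycycline; fixed, Hoechst-stained, GFP intensity by laser scanning cytometry, normalized to DMSO (0%) and 57.5 uM 5-azacytidine (100%).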

Q: For `CN(CCc1ccc(Nc2ncc(-c3cccnc3)s2)cc1)Cc1ccccc1`, which activation is on record?
A: Its activation is -8.59% (inactive).

Q: How did the activation turn out when `Cc1ccc2[nH]c(=O)c(C3=NN(C(=O)CCC(=O)O)C(c4ccc(Br)cc4)C3)c(-c3ccccc3)c2c1` (stereo not drawn) was run?
A: The activation was -22.4% (inactive).

Q: For `Cc1nc(C)c(-c2ccc(C3CCC(CC(=O)O)CC3)cc2)nc1C(N)=O` (stereo not drawn), which activation is on record?
A: Its activation is -13.4% (inactive).

Q: For `CCN(CC)C(=O)C(c1ccccc1)N1CCN(c2ccc(NC(=O)c3ccccc3-c3cccnc3)cc2F)CC1` (stereo not drawn), which activation is on record?
A: Its activation is -6.21% (inactive).

Q: `CN(C)c1nc(Cc2ccc(NC(=O)c3ccc(C(F)(F)F)cc3)cc2)nc(N(C)C)c1CC(=O)O` was tested. Which activation did it give?
A: The activation was -14.6% (inactive) and -1.43% (inactive).

Q: How did the activation turn out when `CC(=O)N(C)C1(c2ccccc2)CCN(CCC[C@]2(c3ccc(Cl)c(Cl)c3)CCCN(C(=O)c3ccccc3)C2)CC1` was run?
A: Its activation is 16.9% (inactive).

target: Aldehyde dehydrogenase, mitochondrial (Homo sapiens) (UniProt P05091); experiment: qHTS for Inhibitors of the Aldehyde Dehydrogenase Family (ALDH2) Primary screen (AID 2061308); details: ALDH2 enzyme inhibition qHTS, 1536-well; series mostly up to 56 µM; note: nearly all actives have a fitted effect of over 55% in size

Q: Which Potency does the source give for `OCC(O)CN1CCN(c2ccccc2)CC1` (stereo not drawn) here?
A: Its Potency is “inactive”.

Q: `Fc1ccc2c(CCNCc3cccc(OCC(F)(F)C(F)F)c3)c[nH]c2c1` was tested. Which Potency did it give?
A: Its Potency is “inactive”.

Q: `O=S(=O)(NC1CCC(c2cc(F)ccc2F)(S(=O)(=O)c2ccc(Cl)cc2)CC1)C(F)(F)F` (stereo not drawn) was tested. Which Potency did it give?
A: Its Potency is “inactive”.

Q: `CC(=O)Nc1cccc(Nc2ncnc(N3CCC(OCc4ccc(OC(F)(F)F)cc4)CC3)n2)c1C` was tested. Which Potency did it give?
A: The Potency was “inactive”.

Q: Which Potency does the source give for `CC(=O)O[C@]1(C(C)=O)CC[C@H]2[C@@H]3CCC4=CC(=O)CCC4=C3[C@@H](c3ccc(N(C)C)cc3)C[C@@]21C` here?
A: The Potency was “inactive”.

Q: `O=C(NCCCN1CCOCC1)c1cnn2c(-c3ccccc3)cc(-c3ccccc3)nc12` was tested. Which Potency did it give?
A: The Potency was “inactive”.

Q: `COc1cccc(C(=O)NCCNc2nc3cc(C)cc(C)c3cc2C#N)c1` was tested. Which Potency did it give?
A: Its Potency is “inactive”.

Q: `CC(C)(C)c1ccc(CNC(=S)NCc2ccc(NS(C)(=O)=O)c(F)c2)cc1` was tested. Which Potency did it give?
A: Its Potency is “inactive”.

Q: With `CC(=O)NC1=NN(C(C)=O)C(C)(c2ccccc2)S1` (stereo not drawn) as the compound, how does the Potency read?
A: Its Potency is “inactive”.

Q: With `COc1ccc(C(=O)n2c(C)c(Cc3cccc(O[C@@H](C)C(=O)O)c3)c3cc(OC(F)(F)F)ccc32)cc1` as the compound, how does the Potency read?
A: The Potency was “inactive”.

Q: For `O=C(NCC1CCN(Cc2cccc(Cl)c2)CC1)[C@@H]1CCCN(c2ncnc3c2nc2n3CCCC2)C1`, which Potency is on record?
A: The Potency was “inactive”.

Q: How did the Potency turn out when `COc1cc(N2CCOCC2)ccc1NC(=O)c1csc(-c2cccnc2)n1` was run?
A: The Potency was “inactive”.

Q: With `CNS(=O)(=O)CC1CCC(N(C)c2ncnc3[nH]ccc23)CC1` (stereo not drawn) as the compound, how does the Potency read?
A: The Potency was “inactive”.

Q: Which Potency does the source give for `Cc1noc(C)c1-c1cc(O)cc(C(O)c2ccccc2)c1` (stereo not drawn) here?
A: Its Potency is “inactive”.

Q: `CCOC(CN1CCN(CC(C)C(=O)c2ccccc2)CC1)c1ccccc1` (stereo not drawn) was tested. Which Potency did it give?
A: Its Potency is “inactive”.

Q: With `O=c1[nH]cnc2c1ncn2[C@@H]1O[C@H](CO)[C@@H](O)[C@H]1O` as the compound, how does the Potency read?
A: The Potency was “inactive”.

Q: Which Potency does the source give for `CN(C)C(=O)NC1(c2ccccc2)CCN(CCC[C@]2(c3ccc(Cl)c(Cl)c3)CCCN(C(=O)c3ccccc3)C2)CC1` here?
A: The Potency was “inactive”.

Q: Which Potency does the source give for `Cn1c2ccc(F)cc2c2c(C(=O)N3CCCC3)cn(-c3ccccc3)c(=O)c21` here?
A: The Potency was “inactive”.

Q: For `O=C(NCc1ccccn1)Nc1nnc(-c2ccco2)o1`, which Potency is on record?
A: Its Potency is “inactive”.

Q: `Cc1nc2cc(-c3cc(F)cc(C#N)c3)ccc2s1` was tested. Which Potency did it give?
A: The Potency was “inactive”.

Q: Which Potency does the source give for `Cc1nc(Nc2ccc(F)cc2)nc(N2CCc3ccccc3C2C)c1C` (stereo not drawn) here?
A: Its Potency is “inactive”.

Q: How did the Potency turn out when `Cn1c(=O)cc(N2CCCC(N)C2)n(Cc2cc(F)ccc2C#N)c1=O` (stereo not drawn) was run?
A: Its Potency is “inactive”.

Q: How did the Potency turn out when `c1ccc(Nc2nc3c(s2)CCCc2[nH]ncc2-3)nc1` was run?
A: The Potency was “inactive”.

Q: How did the Potency turn out when `Cc1c(C(=O)Nc2ccc(N3CC(C)OC(C)C3)nc2)cccc1-c1ccc(OC(F)(F)F)cc1` (stereo not drawn) was run?
A: Its Potency is “inactive”.

Q: For `CC[C@@H](c1ccc(F)c(F)c1)n1c(C(=O)OC)c(-c2ccno2)[nH]c1=S`, which Potency is on record?
A: Its Potency is “inactive”.

Q: For `Cc1ccc(C2(C(=O)N3CCC(n4nc(-c5ccccc5)oc4=O)CC3)CC2)cc1`, which Potency is on record?
A: Its Potency is “inactive”.

Q: How did the Potency turn out when `COC(=O)N1CCC(n2ncc3c(N4CCOCC4)nc(-c4ccc(NC(=O)NC5CC5)cc4)nc32)CC1` was run?
A: The Potency was “inactive”.

Q: `CC(C)c1c(NC(=O)Nc2ccc(Cl)cc2)c(=O)n(-c2ccccc2)n1C` was tested. Which Potency did it give?
A: The Potency was “inactive”.

Q: For `CCCCc1ccc(C(=O)Nc2cc(-c3ccc(Cl)cc3)nn2-c2ccc(Cl)cc2)cc1`, which Potency is on record?
A: Its Potency is “inactive”.

Q: For `CC(C)S(=O)(=O)Nc1ccc(F)c(C(=O)c2c[nH]c3ncc(-c4cccnc4)cc23)c1F`, which Potency is on record?
A: The Potency was “inactive”.

Q: Which Potency does the source give for `COc1cccc(-c2ccc([C@@H](Oc3cc(-c4ccc(C[C@H](N)C(=O)O)cc4)nc(N)n3)C(F)(F)F)cc2)c1` here?
A: The Potency was “inactive”.

Q: Which Potency does the source give for `CC[C@H]1OC(=O)C[C@@H](O)[C@H](C)[C@@H](O[C@@H]2O[C@H](C)[C@@H](O)[C@H](N(C)C)[C@H]2O)[C@@H](CCN2C[C@H](C)C[C@H](C)C2)C[C@@H](C)C(=O)/C=C/C(C)=C/[C@@H]1CO[C@@H]1O[C@H](C)[C@@H](O)[C@@H](OC)[C@H]1OC` here?
A: The Potency was “inactive”.
